Test results: PubChem BioAssay AID1159580 (chemical genetic matrix, 2015)
Values joined by “and” are separate entries in the source; they are usually repeats but may differ in a detail not shown here. Equal entries are not always repeated. About 2,000 (36%) of roughly 5,500 compounds were called active. Inconclusive results (about 18%) are left out. No stated cut-off is given here; in the data, active means normalized growth mostly below about 0.91 (no sharp cut-off); inconclusive means no clear call, values can overlap the other calls; inactive means mostly above about 0.92. The list shows a part of the results.

Assay: chemical genetic growth profiling, strain panel (AID 1159580);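 further: tested at 20 µM; growth read once vehicle control cultures reached saturation at 30 °C; 1 = growth at the plate median or of vehicle wells; lower values mean less growth of the strain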
Details: S. cerevisiae deletion strains, growth OD

Measured: normalized growth

Cc1cc(C(C)(C)C)c(O)c(C(C)(C)C)c1
active: locus YDR195W, strain ref2 0.845
inactive: locus YAL013W, strain DEP1, hits give low values 0.985 | locus YAL021C, strain ccr4, hits give low values 1.04 | locus YAL026C, strain drs2, hits give low values 0.956 | locus YAL030W, strain snc1, hits give low values 0.99 | locus YBL061C, strain skt5, hits give low values 0.943 | locus YBR009C, strain hhf1, hits give low values 0.91 | locus YBR021W, strain FUR4, hits give low values 0.997 | locus YBR023C, strain chs3, hits give low values 0.984 | locus YBR171W, strain sec66, hits give low values 0.979 | locus YBR229C, strain ROT2, hits give low values 0.964 | locus YBR231C, strain swc5, hits give low values 0.921 | locus YBR279W, strain paf1, hits give low values 0.996 | locus YCL011C, strain gbp2, hits give low values 0.917 | locus YCL016C, strain dcc1, hits give low values 0.983 | locus YCL029C, strain bik1, hits give low values 0.983 | locus YCL061C, strain MRC1, hits give low values 0.991 | locus YCL069W, strain vba3, hits give low values 0.99 | locus YCR088W, strain abp1, hits give low values 0.976 | locus YDL005C, strain med2, hits give low values 0.975 | locus YDL035C, strain GPR1, hits give low values 0.947 | locus YDL040C, strain nat1, hits give low values 0.978 | locus YDL074C, strain BRE1, hits give low values 0.816 | locus YDL101C, strain DUN1, hits give low values 0.96 | locus YDL134C, strain PPH21, hits give low values 0.972 | locus YDL185W, strain tfp1, hits give low values 0.962 | locus YDL192W, strain arf1, hits give low values 0.969 | locus YDR001C, strain nth1, hits give low values 0.978 | locus YDR069C, strain doa4, hits give low values 0.963 | locus YDR101C, strain arx1, hits give low values 0.977 | locus YDR137W, strain rgp1, hits give low values 0.965 | locus YDR150W, strain NUM1, hits give low values 0.975 | locus YDR159W, strain sac3, hits give low values 0.959 | locus YDR162C, strain NBP2, hits give low values 0.859 | locus YDR297W, strain sur2, hits give low values 0.983 | locus YDR318W, strain mcm21, hits give low values 0.984 | locus YDR334W, strain swr1, hits give low values 0.966 | locus YDR335W, strain msn5, hits give low values 0.989 | locus YDR388W, hits give low values 0.994 | locus YDR392W, strain spt3, hits give low values 0.937 | locus YDR502C, strain sam2, hits give low values 0.952 | locus YEL003W, strain gim4, hits give low values 0.967 | locus YEL037C, strain rad23, hits give low values 0.976 | locus YEL061C, strain CIN8 (second series), hits give low values 0.976 | locus YEL061C, strain CIN8, hits give low values 0.983 | locus YER015W, strain faa2, hits give low values 0.937 | locus YER016W, strain bim1, hits give low values 0.984 | locus YER110C, hits give low values 1 | locus YER111C, strain swi4, hits give low values 0.982 | locus YER155C, strain BEM2 (second series), hits give low values 0.949 | locus YER155C, strain BEM2, hits give low values 0.986 | locus YER167W, strain BCK2, hits give low values 0.963 | locus YFR010W, strain ubp6, hits give low values 0.956 | locus YGL078C, strain dbp3, hits give low values 0.962 | locus YGL086W, strain mad1, hits give low values 1 | locus YGL167C, strain pmr1, hits give low values 0.991 | locus YGL173C, strain kem1, hits give low values 0.957 | locus YGL227W, strain vid30, hits give low values 0.989 | locus YGL240W, strain doc1, hits give low values 0.938 | locus YGL248W, strain PDE1, hits give low values 0.965 | locus YGL253W, strain hxk2, hits give low values 0.96 | locus YGR078C, strain PAC10, hits give low values 0.93 | locus YGR135W, strain pre9, hits give low values 0.928 | locus YGR229C, strain SMI1, hits give low values 0.86 | locus YGR252W, strain gcn5, hits give low values 1.03 | locus YHR013C, strain ard1, hits give low values 1.1 | locus YHR027C, strain rpn1, hits give low values 0.955 | locus YHR030C, strain SLT2, hits give low values 0.996 and 0.877 | locus YHR079C, strain IRE1 (second series), hits give low values 0.963 | locus YHR079C, strain IRE1, hits give low values 0.918 | locus YHR094C, strain hxt1, hits give low values 1 | locus YHR129C, strain ARP1, hits give low values 0.978 | locus YHR142W, strain chs7, hits give low values 0.961 | locus YHR200W, strain rpn10, hits give low values 1 | locus YIL066C, strain RNR3, hits give low values 0.934 | locus YIL073C, strain SPO22, hits give low values 0.929 | locus YIL125W, strain kgd1, hits give low values 0.967 | locus YIR030C, strain dcg1, hits give low values 0.998 | locus YJL092W, strain hpr5, hits give low values 0.984 | locus YJL095W, strain BCK1 (second series), hits give low values 0.979 | locus YJL095W, strain BCK1, hits give low values 0.903 and 0.934 | locus YJL115W, strain asf1, hits give low values 0.983 | locus YJL129C, strain trk1, hits give low values 0.953 | locus YJL134W, strain LCB3, hits give low values 1 | locus YJL154C, strain vps35, hits give low values 0.984 | locus YJL164C, strain tpk1, hits give low values 0.95 | locus YJL166W, strain qcr8, hits give low values 0.951 | locus YJL168C, strain set2, hits give low values 0.996 | locus YJL187C, strain SWE1 (second series), hits give low values 0.886 | locus YJR043C, strain POL32, hits give low values 0.97 | locus YJR066W, strain TOR1, hits give low values 0.942
